# EBV gp42 block = inhibitors of Epstein-Barr virus glycoprotein 42 | Q1HVG2 | Fluorescence polarization binding assay, mP read-out | inhibition, % (tested at 21.74 µM) | 0.42% of 220,000 active; in the data active = inhibition above about 50%
# GLD-1 RNA inh = GLD-1-TGE RNA interaction inhibition (C. elegans); Q17339; 0.44% of 320,000 active; purified GLD-1 + fluorescein TGE RNA, fluorescence polarization; inhibition, % at 5.96 µM;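 active = percent inhibition above a per-plate cutoff, the plate mean of test compounds plus 3 SD, cut at about 30% in these data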;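 also: 0% = DMSO wells with GLD-1 and probe and 100% = wells lacking GLD-1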
# BCLXL inh = Bcl-xL (human) inhibition; 0.7% of 320,000 active; inhibition, % at 10.9 µM; AID 2129; Q07817; GST-Bcl-xL / FITC-Bim BH3 peptide fluorescence polarization;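 active = inhibition above the mean of all tested compounds plus 3 SD, cutoff set per campaign, cut at about 30% in these data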;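 also: 0% = DMSO wells and 100% = unlabeled Bim-BH3 peptide competitor; inhibitors lower millipolarization by displacing the labeled peptide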
# Target sequence (Q07817 whole entry, looked up): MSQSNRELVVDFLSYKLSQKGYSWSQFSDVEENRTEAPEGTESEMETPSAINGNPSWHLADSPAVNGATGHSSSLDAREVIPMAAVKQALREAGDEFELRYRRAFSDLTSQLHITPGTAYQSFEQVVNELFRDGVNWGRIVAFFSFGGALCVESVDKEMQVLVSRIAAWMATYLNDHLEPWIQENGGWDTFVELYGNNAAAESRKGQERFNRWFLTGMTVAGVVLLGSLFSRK
# MCL1-BIM inh = disrupts human MCL1 binding to BIM-BH3 peptide. Q07820. GST-MCL1 / FITC-Bim-BH3 fluorescence polarization. inhibition, % at 10.9 µM. 0.68% of 320,000 active;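 active = inhibition above the mean inhibition of all tested compounds plus 3 SD, set per campaign, cut at about 40% in these data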;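 also: 0% = DMSO wells and 100% = unlabeled Bim-BH3 peptide control; higher means more loss of mP so more displacement of Bim peptide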
# Target sequence (Q07820 whole entry, looked up): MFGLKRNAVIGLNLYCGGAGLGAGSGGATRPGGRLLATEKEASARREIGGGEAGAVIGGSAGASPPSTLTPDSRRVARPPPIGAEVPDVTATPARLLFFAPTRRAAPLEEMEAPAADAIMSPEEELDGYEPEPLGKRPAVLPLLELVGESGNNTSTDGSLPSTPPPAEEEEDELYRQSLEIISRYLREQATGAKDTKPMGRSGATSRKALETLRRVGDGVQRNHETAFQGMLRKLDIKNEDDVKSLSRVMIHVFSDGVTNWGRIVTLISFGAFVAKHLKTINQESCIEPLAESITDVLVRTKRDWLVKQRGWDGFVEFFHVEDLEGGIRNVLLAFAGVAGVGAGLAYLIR
# MEX-5 binding = C. elegans MEX-5 TCR-2 RNA binding activity; MEX-5/FITC-TCR2 RNA binding, fluorescence polarization; stronger effect = lower value; activity score (negative = inhibition of binding), % at 10 µM; 0.38% of 300,000 active; AID 1832;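 active = inhibition past about -25% in most replicates, and total fluorescence under double the plate's negative control median, limit read from the data; inconclusive = replicates evenly split on the limit, or fluorescence at least double controls; inactive = too little inhibition in most replicates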;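 also: 0% = DMSO and -100% = 5 µM competing unlabeled TCR2 RNA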
# eLon inh = inhibits E. coli Lon protease; purified E. coli Lon protease, fluorescence polarization; inhibition, % at 7.94 µM; 0.42% of 360,000 active; in the data active = inhibition above about 13%, passing the limit was not always enough;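 also: 0% = enzyme with probe and DMSO and 100% = no enzyme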
# Bcl-xL conf = counter-screen for MCL1 inhibitors: confirmation of human Bcl-xL inhibitors | 54% of 1,700 active | inhibition, % at 10.9 µM | GST-Bcl-xL / FITC-Bim BH3 peptide FP binding | shares compounds with MCL1-BIM inh;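 active = inhibition above a cutoff equal to the mean inhibition of all tested compounds plus 3 SD, cut at about 30% in these data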;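 also: 0% = DMSO wells and 100% = unlabeled Bim BH3 control peptide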
# MCL1 inh confirm = confirmation of human MCL1 and BIM-BH3 interaction inhibitors. shares compounds with MCL1-BIM inh. GST-MCL1 / FITC-Bim-BH3 fluorescence polarization. inhibition, % at 10.9 µM. 61% of 1,700 active. AID 2168;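 active = inhibition above the average of all tested compounds plus 3 SD, cut at about 40% in these data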;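 also: 0% = DMSO wells and 100% = unlabeled Bim-BH3 control peptide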
# GLD1 RNA confirm = GLD-1 TGE RNA interaction inhibition, confirmation; shares compounds with GLD-1 RNA inh; inhibition, % at 5.96 µM; GLD-1/FL-TGE RNA fluorescence polarization, biochemical; AID 2459; 10% of 550 active;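 active = average inhibition across triplicates above the hit cutoff set in the primary screen, cut at about 32% in these data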;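 also: 0% = GLD-1 with RNA probe and DMSO and 100% = wells lacking GLD-1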
# eLon confirm = confirmation of E. coli Lon protease inhibitors. inhibition, % at 7.94 µM. shares compounds with eLon inh. 31% of 1,400 active. purified E. coli Lon, fluorescence polarization; in the data active = inhibition above about 16%;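 also: 0% = enzyme with probe and DMSO and 100% = no enzyme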
# Numbers without * were called inactive; u = inconclusive; x = not tested or not shown; + = active, no number. Most compounds without a hit are left out; they make up all but 1.5% or so of the library.
SMILES,EBV gp42 block,GLD-1 RNA inh,BCLXL inh,MCL1-BIM inh,MEX-5 binding,eLon inh,Bcl-xL conf,MCL1 inh confirm,eLon confirm,others
O=C(O)c1ccc2c3c(ncnc13)-c1ccccc1C2=O,76*,60*,72*,74*,u,x,121*,142*,x,GLD1 RNA confirm=45*
CCCCNC(=O)Oc1c(Br)cc2sc(=O)oc2c1Br,-4,12,30,77*,x,x,36*,58*,x,
COC(=O)c1c(C)c2c(C)cc3ccccn3c-2c1C(=O)OC,8,33*,51*,51*,1,45*,60*,74*,-6,GLD1 RNA confirm=20
Cc1cc(Cl)ccc1OCCCC(=O)NNC(=O)c1ccccc1O,x,-1,3,5,-1,4,x,x,x,
Cc1cc[n+](-c2[nH]c(=O)sc2/C=N/NC([S-])=Nc2ccccc2)cc1,59*,116*,139*,164*,-21,63*,128*,128*,53*,
Cc1ccnc(Nc2nc(-c3ccc(Cl)cc3)cs2)c1,x,32*,23,52*,2,-14,2,-2,x,GLD1 RNA confirm=-4
CC1=CC(=O)c2c(O)ccc(O)c2C1=O,116*,75*,88*,138*,x,x,102*,142*,x,GLD1 RNA confirm=33*
CC(=O)NCC(=O)NC(C(=O)Nc1ccc2c(c1)OCCO2)c1ccc(C)cc1 (stereo not drawn),-9,-3,7,1,1,-2,x,x,x,
C/C(=N\OCC(=O)OCC(=O)NC(=O)c1ccccc1)c1ccc2c(c1)OCO2,x,6,-1,-1,1,-3,x,x,x,
COc1cccc(F)c1C(=O)NC(=O)Nc1ccc2nc(C)oc2c1,27,91*,119*,119*,-31*,110*,54*,40,-9,
CN(C)c1ccc2nc3c(=O)[nH]c(=O)nc-3n(CC(O)C(O)C(O)CO)c2c1 (stereo not drawn),x,163*,190*,+,u,165*,150*,174*,82*,
CCOc1ccc2noc3c2c1C(=O)c1ccccc1-3,-71,171*,152*,174*,u,+,146*,171*,+,
Cc1ccsc1C(=O)OC(C)C(=O)NC1CCCCC1C (stereo not drawn),x,x,x,x,x,-3,x,x,x,
O=S(=O)(c1ccc2c(c1)CCCN2)N1CCCC1,x,5,6,11,x,-5,x,x,x,
CN1C(=O)C(=C2CCCCCC2)SC1=S,-23,4,-2,9,4,10,x,x,x,
Cn1c(SCC(=O)N/N=C/C=C\c2ccco2)nc2ccccc21,-1,3,12,29,2,-3,x,x,x,
CC1(C)CC(=O)C(C=Nc2ccc(C(=O)c3ccccc3)cc2N=CC2=C(O)CC(C)(C)CC2=O)=C(O)C1,2,104*,67*,80*,-5,13*,6,16,-20,
N#Cc1c(N)sc(=S)c2c1CCCC2,48,102*,142*,160*,-2,16*,62*,92*,13,
CCCN1CCN(S(=O)(=O)c2cn(C)nc2C)CC1,x,27,66*,84*,-22,22*,77*,96*,14,
CC(=O)c1ccc(N2CCN(C(=O)c3cc(S(=O)(=O)N4CCOCC4)ccc3C)CC2)cc1,x,4,x,x,x,-6,x,x,x,
Cc1ccccc1-n1c(SCc2c(C)noc2C)nnc1-c1cccnc1,89*,89*,133*,144*,-17,63*,116*,136*,45*,
CCOC(=O)C1=C(COC(=O)c2ccc3ccccc3c2O)NC(=O)NC1C (stereo not drawn),x,46*,61*,88*,x,49*,25,24,9,GLD1 RNA confirm=1
CCSC1=N/C(=C\c2ccc(-c3ccccc3[N+](=O)[O-])o2)C(=O)S1,29,48*,74*,90*,-7,37*,120*,141*,-7,
COc1ccc(C2C=C(c3ccc(Br)cc3)Nc3nc(N4C(=O)CCC4=O)nn32)cc1 (stereo not drawn),68*,102*,123*,135*,-28*,25*,84*,100*,-9,
CC1(C)CC(=O)C(C=Nc2cccnc2/N=C/C2=C(O)CC(C)(C)CC2=O)=C(O)C1,6,118*,58*,63*,-5,52*,8,2,-3,
SMILES,EBV gp42 block,GLD-1 RNA inh,BCLXL inh,MCL1-BIM inh,MEX-5 binding,eLon inh,Bcl-xL conf,MCL1 inh confirm,eLon confirm,others
N#CC12COC3(CCCCC3C1(C#N)C#N)OC2=N (stereo not drawn),5,74*,63*,72*,-6,46*,21,12,-24,
Cc1cc2nc3c(=O)[nH]c(=S)[nH]c3nc2cc1NC(=O)C(F)(F)F,x,185*,+,+,u,+,185*,197*,145*,
COc1ccc(CCn2c(=N)c(C(=O)NC3CCCC3)cc3c(=O)n4cccc(C)c4nc32)cc1,x,-5,11,6,-3,-4,x,x,x,
Cc1cccc(N2C(=O)c3cccc4c(N(C)CCO)ccc(c34)C2=O)c1,157*,176*,183*,+,u,175*,169*,+,144*,
CCn1c(C)nnc1SCC(=O)Nc1ccc(N2CCOCC2)cc1,x,10,1,3,0,-9,x,x,x,
COC(=O)c1ccc(S(=O)(=O)N2C3CCC2CC(NC(=O)NC2CCCCC2)C3)cc1 (stereo not drawn),-15,-2,-1,1,-1,-7,x,x,x,
COc1ccc(C(C)=O)cc1CC(=O)Nc1cccc(S(=O)(=O)N2CCOCC2)c1,x,-2,-4,-13,x,-16,x,x,x,
CC1(C)Cc2c(c(-c3ccco3)[nH]c(=O)c2C#N)CS1,32,94*,110*,148*,-23,34*,94*,125*,29*,
N#Cc1c(-c2ccco2)cc(C2CC2)nc1N,-13,-3,3,-7,3,0,x,x,x,

# Compound activity (PubChem)
